# Bioassay records from PubChem BioAssay.
# GALK inh: blocks human galactokinase activity | Purified GALK, Kinase-Glo residual ATP luminescence | Potency, µM (titrated, usually from 57.5 µM), usual class: inhibitors | P51570 | AID 1868 | 270,000 compounds, 0.007% hits
#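 GALK at 5 nM final was combined with compound, 35 uM ATP and 100 uM galactose in HEPES pH8.0 with MgCl2 and DTT. The reaction ran one hour at room temperature before luminescent ATP detection.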
# Coupling enz: counter-screen for Giardia aldolase inhibitors: coupling enzyme system; AID 2472; activity change, negative = inhibition, % at 58.2 µM, hits read low; coupling enzyme system counterscreen, AmpLite Red fluorescence; 290,000 compounds, 0.67% hits; in the data active means activity change below about -30%
#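 Compounds tested against the coupling enzymes alone at 57.5 uM final; readout was AmpLite Red fluorescence (525/598 nm) after 20 min at RT.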
# USP1-UAF1 inh: blocks the human USP1/UAF1 deubiquitinase complex; O94782; recombinant USP1/UAF1, Ub-Rhodamine cleavage fluorescence; Potency, µM (titrated, usually from 57.1 µM), hits mostly inhibitors; 390,000 compounds, 0.23% hits; AID 743255; further: nearly all actives have a fitted effect of over 60% in size
#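 Step one: compound is pinned into 1nM USP1/UAF1 in HEPES pH 7.8 buffer with TCEP. Step two: 15 min room-temperature incubation. Step three: Ub-Rho (150nM final) starts cleavage, tracked by fluorescence over six one-minute reads.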
# VDR inh: inhibitors of human vitamin D receptor | P11473 | VDR-SRC2-3 peptide fluorescence polarization, 2 h | Potency, µM, actives largely listed as inhibitors | 400,000 compounds, 0.93% hits | AID 504847
#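 Two reagent solutions held at 4 deg C in the dark were dispensed, compounds pinned at 23 nl, and the mixture incubated 2 h at room temperature. Read-out: fluorescence polarization of VDR–SRC2-3 peptide binding.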
# USP2a block: blocks human ubiquitin-specific protease USP2a; USP2 core, Ub-CHOP2 coupled fluorogenic reporter, 485/531; Potency, µM (titrated, usually from 38.3 µM), usual class: inhibitors; 330,000 compounds, 0.01% hits; O75604; AID 463254
#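 Cell-free coupled assay: 10nM USP2 core preincubated 30min RT with compound in Tris-HCl pH 8.0/CaCl2/CHAPS buffer, then 25nM Ub-CHOP2 and 25nM reporter substrate; fluorescence (Ex 485/Em 531) read after 60min RT, normalized to NEM inhibition, concentration-response curves fitted.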
# PLK1 PBD block: PLK1 (human) polo-box domain binding inhibition. P53350. AID 720504. Potency, µM, usual class: inhibitors. Plk1 PBD binding of FITC phosphopeptide, fluorescence polarization. 360,000 compounds, 2.8% hits; further: series mostly up to about 57 µM; nearly all actives have a fitted effect of over 65% in size
# Target sequence (P53350 whole entry, looked up, the tested form may be a part): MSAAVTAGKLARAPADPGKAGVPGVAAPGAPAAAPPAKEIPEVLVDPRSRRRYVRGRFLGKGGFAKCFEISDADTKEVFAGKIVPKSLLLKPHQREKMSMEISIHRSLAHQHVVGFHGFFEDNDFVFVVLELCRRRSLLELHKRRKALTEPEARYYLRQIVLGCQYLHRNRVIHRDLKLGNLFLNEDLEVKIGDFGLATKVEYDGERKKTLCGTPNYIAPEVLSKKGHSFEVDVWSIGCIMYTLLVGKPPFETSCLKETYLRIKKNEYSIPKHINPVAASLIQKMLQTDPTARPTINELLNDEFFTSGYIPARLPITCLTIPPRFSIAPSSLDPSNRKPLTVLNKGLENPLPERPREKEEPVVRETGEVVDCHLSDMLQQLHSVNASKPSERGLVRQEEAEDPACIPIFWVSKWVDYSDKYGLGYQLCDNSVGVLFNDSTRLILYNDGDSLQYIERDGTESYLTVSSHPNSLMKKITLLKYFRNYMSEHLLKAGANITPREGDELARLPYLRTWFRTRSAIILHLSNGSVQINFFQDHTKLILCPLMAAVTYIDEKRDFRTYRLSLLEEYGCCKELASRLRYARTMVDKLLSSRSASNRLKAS
# A number is an active result; . = inactive; ? = inconclusive; / = no result shown; ! = repeats disagree. This is a sample that favours compounds with a hit; in the whole collection about 3.2% have one here. Unless noted, the call rests on the fitted dose curve; in most records, active means well fitted curve in the direction sought with a large enough effect; inconclusive means small, poorly fitted or top-dose-only effect, or another doubt; inactive means no such curve, though single readings can be large; an effect the other way counts as inactive or inconclusive.
SMILES,GALK inh,Coupling enz,USP1-UAF1 inh,VDR inh,USP2a block,PLK1 PBD block
CN1CCCN(C(=O)CNC(=O)c2ccc(Cl)cc2Cl)CC1,/,/,.,.,.,.
O=c1c2ccccc2sn1-c1ccc(S(=O)(=O)N2CCCC2)cc1,.,.,.,?,.,1.1µM
CC(C)c1nn2c(=O)cc(COc3cccc(NC(=O)c4ccco4)c3)nc2s1,.,/,.,.,.,24µM
O=S(=O)(NCCc1csc(-c2ccccc2)n1)c1ccc2c(c1)OCCO2,.,.,.,.,.,.
O=c1c2c(-c3ccc([N+](=O)[O-])cc3)csc2nc2n1CCC2,.,.,.,.,.,26.7µM
CCOC(=O)C1=C(C)N=c2s/c(=C\c3ccc(OCC(=O)O)cc3)c(=O)n2C1c1ccccc1 (stereo unspecified),.,.,.,?,.,?
CC(=O)c1ccc(S(=O)(=O)N2CCNCC2)cc1,.,.,.,?,.,15µM
CNC(=O)CSc1ncnc2c1cnn2-c1ccccc1,.,.,.,.,.,.
O=C(/C=C/c1ccc(O)cc1)c1ccc(O)cc1O,/,.,.,79µM!,.,.
COCCN(CC(=O)NCC1CCCO1)C(=O)CCC(=O)Nc1ccccn1 (stereo unspecified),.,.,.,35µM,.,4.7µM
CC1(C)CC(=S)Nc2ccccc2S1,.,.,?,?,.,27µM
CCNC(=S)Nc1ccc2cn[nH]c2c1,.,.,.,.,.,24µM
CC(=O)NS(=O)(=O)c1ccc(NC(=O)CSc2ccc(Cl)cc2)cc1,.,.,.,.,.,?
O=C1CN(C(=O)COC(=O)c2ccc[n+]([O-])c2)c2ccccc2N1,.,.,?,.,.,.
O=c1[nH]c2ccc(Br)cc2o1,/,/,?,.,/,.
O=C(NCc1ccco1)c1ccc(C(=O)NCc2ccco2)s1,.,.,.,.,.,11µM
Nc1ccc(/C=C/C(=O)c2cccs2)cc1,.,.,25µM,.,.,.
CS(=O)(=O)Nc1cccc(-c2nccc(-n3ccnc3)n2)c1,/,.,/,?,/,/
CC(NC(=O)C12CC3CC(CC(C3)C1)C2)C(=O)NCCN(C)C (stereo unspecified),.,.,.,.,.,29.9µM
Cc1occc1C(=O)NNC(=S)NC(=O)COc1ccc(Cl)cc1Cl,.,/,.,?,.,.
O=C(COc1ccc2ccccc2c1)NN1C(=O)c2ccccc2C1=O,.,.,.,.,.,27µM
Cc1ccc(NC(=O)CCC(=O)NNS(=O)(=O)c2ccccc2)cc1C,.,.,.,?,.,27µM
COc1ccc(CN2C(=O)C(CC(=O)NCc3ccco3)CC(C(=O)N(C(C)C)C(C)C)=C2C)cc1 (stereo unspecified),/,/,.,/,/,.
COc1ccc(NC(=S)NC(NC(=O)CCl)C(Cl)(Cl)Cl)c([N+](=O)[O-])c1 (stereo unspecified),.,.,?,89.1µM,.,11.9µM
COC(=O)c1ccc(C2NC(=O)c3c(sc(C)c3C)N2)cc1 (stereo unspecified),.,.,.,.,.,26.7µM
SMILES,GALK inh,Coupling enz,USP1-UAF1 inh,VDR inh,USP2a block,PLK1 PBD block
CN(C)CCCNC(=O)/C(=C/c1ccc(-c2ccc([N+](=O)[O-])cc2)o1)NC(=O)c1ccccc1,.,.,.,.,.,.
COc1ccc(CN(C)CC(=O)Nc2ccccc2C(F)(F)F)cc1,.,.,.,.,.,.
O=c1[nH]c(CN2CCN(c3ccc([N+](=O)[O-])cc3)CC2)nc2ccsc12,.,.,.,.,.,.
CN(C)C(=O)c1ccc(-c2nccc(NCc3ccccc3)n2)cc1,/,.,/,?,/,/
COc1cc(/C=C2/C(=O)NN(c3ccc(Cl)c(Cl)c3)C2=O)cc([N+](=O)[O-])c1O,?,.,?,56µM,.,12µM
COc1cc(OC)c2c(=O)c(O)c(-c3ccc(OC)c(OC)c3)oc2c1,/,.,/,.,/,/
CCN(CC)c1ccc(/C=C/C(=O)c2ccc(Br)cc2)cc1,.,.,28µM,.,?,.
C=CC(C1=CC(=O)C(OC)=CC1=O)c1ccc(O)cc1 (stereo unspecified),/,-35,/,.,/,/
COc1ccc(CC(=O)NCc2n[nH]c(=S)n2-c2cccc(C)c2)cc1,.,.,.,.,.,.
Nn1cnn(Cc2ccccc2)c1=S,.,.,.,.,.,24µM
O=C(Cc1ccc(S(=O)(=O)N2CCOCC2)s1)N(Cc1ccccc1)c1ccccc1,/,/,.,.,.,.
CC1(C)O[C@H]2CC(=O)OC[C@@]23C1CC(=O)[C@]1(C)C3CC[C@@]2(C)[C@H](c3ccoc3)OC(=O)[C@H]3O[C@]321 (stereo partly specified),/,/,?,.,.,.
CCOC(=O)C1CCCN(C(=S)NC(=O)c2cc(Br)ccc2Cl)C1 (stereo unspecified),/,/,.,.,.,.
Cc1ccccc1-c1ccc2ncnc(NCCN3CCOCC3)c2c1,/,.,/,50.1µM,/,/
CCCCCCCCCCC1=C(C)C(=O)C(OC)=C(OC)C1=O,/,-44.3,/,39.8µM!,/,/
O=C(NNC(=O)c1cccs1)c1ccc2ccccc2c1,.,.,.,.,.,.
Cc1c(Cl)cccc1NS(=O)(=O)c1ccc2c(c1)C1C=CCC1C(c1ccc(C(=O)O)cc1)N2 (stereo unspecified),.,.,?,?,.,10.6µM
O=C(COc1ccccc1F)NC12CC3CC(CC(C3)C1)C2,.,.,.,?,.,30µM
Nc1cc(S(=O)(=O)Nc2ccccc2Cl)ccc1N1CCOCC1,.,.,.,.,.,.
Nc1nc(SCC(=O)N2CCOCC2)n[nH]1,.,.,.,.,.,.
COC(=O)CCC/C=C1/SCC(NC(=O)c2ccccc2)C1=O (stereo unspecified),.,.,.,89µM,?,?
Cc1cccc(NC(=O)CSc2nnc([C@H](C)NC(=O)OC(C)(C)C)o2)c1C,.,.,.,?,.,27µM
O=C(NCCN1CCOCC1)c1ccc2c(c1)N(Cc1ccccc1)CCS2,.,.,.,?,.,27µM
Cc1ccsc1C1Nc2ccc3ncccc3c2C2=C1C(=O)CC(C)(C)C2 (stereo unspecified),.,-31,.,.,.,.
Fc1ccc(CNCc2cccc(Br)c2)cc1,.,.,.,.,.,.
Cn1c(C(=O)NCc2ccccn2)cc2c(=O)n(C)c3ccccc3c21,.,.,.,.,.,.
COc1cc(/C=C(/C#N)C(=O)Nc2ccccc2)c(Br)cc1OCc1ccc(C(=O)O)cc1,/,.,.,50.1µM,.,23.8µM
CC(=O)C1=C(C)OC(N)=C(C#N)C1c1cc2cccc(C)c2nc1Cl (stereo unspecified),/,-34.1,.,.,.,.
